Gal4-VP16 FLuc: inhibits Gal4-VP16 luciferase reporter, ROR gamma counter-screen. Drosophila S2 Gal4-VP16 UAS-luciferase, luminescence, 20 h. Potency, µM (highest dose often 53.6 µM), for inactives: at the top dose activity, negative = inhibition, most hits filed as inhibitors. 310,000 compounds, 3.5% hits;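 note: Gal4-VP16 expression switched on by copper sulfate through the metallothionein promoter; potency is the fitted concentration of half-maximal effect; % is set by controls: 0 for no effect and ±100 for the full control effect; nearly all actives have a fitted effect of over 50% in size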
ELG1 DNA repair: ELG1-dependent DNA repair inhibition; AID 504467; Potency, µM (titrated, usually from 46.1 µM), for inactives: at the highest dose activity change, negative = inhibition, most hits filed as inhibitors; HEK293T ELG1-luciferase reporter, luminescence, 16 h; DNA damage induced by 5-fluorouridine; 330,000 compounds, 2.3% hits; note: potency is the fitted concentration of half-maximal effect; % is set by controls: 0 for no effect and ±100 for the full control effect; nearly all actives have a fitted effect of over 55% in size
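Cells (2,000 per well) received 5-fluorouridine plus test compound or DMSO and were incubated 16 hr at 37 °C, 5% CO2. Luciferase activity was read by luminescence 30 min after ONE-Glo addition; signal suppression marked inhibition of damage-induced ELG1 function.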
Giardia kill: kills Giardia lamblia; 340,000 compounds, 0.15% hits; Giardia lamblia trophozoite viability; activity change, % at 7.66 µM, hits read low; AID 540267; in the data active = activity change below about -80%; inconclusive = between about -30% and that limit;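 note: parasites exposed to compound for two days anaerobically before the ATP read; % is set by controls: 0 for no effect and ±100 for the full control effect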
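Killing of trophozoites was scored by loss of ATP luminescence after a 48 hrs anaerobic exposure to compounds at 37 deg C, using 100 cells per well.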
p53 reactivator: mutant p53 re-activation in reporter cells; Potency, µM (top dose mostly 92.2 µM), for the others: top-dose activity change, positive = activation, most hits filed as activators; H1299 p53-A138V BP100-luciferase reporter, luminescence, 24 h; 320,000 compounds, 0.063% hits; note: potency is the fitted concentration of half-maximal effect; % of control where 0% means no effect; nearly all actives have a fitted effect of over 45% in size
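p53-null H1299 cells stably carrying temperature-sensitive p53-A138V and a BP100-luciferase reporter were pinned with compounds (4-point, 1:5 series) and held 24 hrs at 37 deg C. Luminescence was read 10 min after detection reagent.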
RORgamma inh: inhibitors of mouse ROR gamma transcriptional activity; Drosophila S2 Gal4-RORgamma UAS-luciferase reporter, 20 h; P51450; 310,000 compounds, 5.4% hits; Potency, µM (top dose mostly 53.6 µM), without a hit: top-dose activity change, negative = inhibition, actives largely listed as inhibitors; note: potency is the fitted concentration of half-maximal effect; % is set by controls: 0 for no effect and ±100 for the full control effect; nearly all actives have a fitted effect of over 60% in size
Target sequence (P51450 whole entry, looked up, the tested form may be a part): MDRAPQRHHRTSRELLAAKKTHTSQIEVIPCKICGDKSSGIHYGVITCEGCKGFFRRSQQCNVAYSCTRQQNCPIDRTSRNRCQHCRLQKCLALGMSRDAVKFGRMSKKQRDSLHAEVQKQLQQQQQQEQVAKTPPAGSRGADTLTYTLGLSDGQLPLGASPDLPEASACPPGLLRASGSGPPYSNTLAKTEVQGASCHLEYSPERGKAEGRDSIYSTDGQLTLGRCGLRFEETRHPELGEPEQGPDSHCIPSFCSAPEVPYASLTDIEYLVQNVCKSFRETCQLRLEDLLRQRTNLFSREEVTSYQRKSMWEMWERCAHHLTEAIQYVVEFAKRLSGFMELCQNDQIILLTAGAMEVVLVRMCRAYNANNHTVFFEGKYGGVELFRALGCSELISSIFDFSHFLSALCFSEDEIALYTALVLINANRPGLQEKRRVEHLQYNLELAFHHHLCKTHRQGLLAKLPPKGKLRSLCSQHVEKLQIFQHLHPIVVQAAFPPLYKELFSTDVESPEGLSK
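In this cell-based reporter format, copper sulfate (700 uM final) drives Gal4–ROR gamma fusion expression from a metallothionein promoter in Drosophila Schneider cells; compounds preincubated 1 hr, reporter read after 20 hr at ambient temperature.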
BRCA1 expr up: increases BRCA1 expression | MCF7-BRCA1-FFLuc reporter, luminescence, 48 h; response scale: scaled: vehicle 0%, 10 µM genistein 100% | Potency, µM (top dose mostly 46.1 µM), inactives show top-dose activation, usual class: activators | 380,000 compounds, 1.1% hits | AID 624202; note: potency is the fitted concentration of half-maximal effect; nearly all actives have a fitted effect of over 80% in size
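MCF7-BRCA1-FFLuc, 2000 cells/well; 2 h attach, 37 °C/5% CO2; compound 48 h; luciferase substrate 15 min; luminescence end-point. Norm. to genistein 10 microM max activation and DMSO; concentration-response curves fitted.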
The depositor's hits bear a star; ? = inconclusive; / = no result given; [ ] = remark or other dose. A selection: hits, their analogues and other compounds. The true share with any hit is near 7.6%. Unless noted, calls come from the whole dose curve; as a rule, active = well fitted curve in the direction sought with a large enough effect; inconclusive = small, poorly fitted or top-dose-only effect, or another doubt; inactive = no such curve, though single readings can be large; an effect the other way counts as inactive or inconclusive.

SMILES | Gal4-VP16 FLuc | ELG1 DNA repair | Giardia kill | p53 reactivator | RORgamma inh | BRCA1 expr up
C/C(=N\NC(=O)c1nc2ccccn2c1C)c1cccc([N+](=O)[O-])c1 | 3.7% | -16.0% | 1.3 | 12.6% | 24.2% | -1.8%
O=c1cc(CN2CCN(C/C=C/c3ccccc3)CC2)c2cc(O)c(-c3ccccc3)cc2o1 | -24.4% | 9.1% | 1.3 | 15.1% | 8.1% | -47.2%
Cc1nnc(NC(=O)CSc2ccc3nnc(-c4ccccn4)n3n2)s1 | 7.4% | -5.5% | 4.0 | 1.3% | -2.4% | -4.3%
O=[N+]([O-])c1ccc(N/N=C\c2cccnc2)nc1 | 5.1% | ? | 9.6 | 3.5% | -2.0% | 2.0%
CCc1nc2ccc(C(=O)NCc3ccc4c(c3)OCO4)cn2c1N(CC)CCOC | / | / | / | / | / | 27.8%
COc1ccccc1OCC(=O)Nc1ccc2c(c1)OCCO2 | -5.5% | ? | 9.0 | 22.7% | 0.2% | ?
CCN(CC)CCCNC(=O)c1ccc(Cn2c(=O)[nH]c3cc(OC)c(OC)cc3c2=O)cc1 | / | / | / | / | / | 6.7%
N/C(=N\NC(=O)c1cccc(F)c1)c1cc2ccccc2oc1=O | 3.55µM* | ? | -9.3 | 2.7% | 1µM* | 7.0%
COc1ccc(C)cc1S(=O)(=O)N(CC(=O)O)c1ccc(F)cc1 | 1.0% | / | 5.7 | / | -0.3% | -20.7%
Cn1nnc(NC(=S)NC(=O)c2cccs2)n1 | 12.6µM* | 19.0% | 2.4 | 11.5% | 8.91µM* | -4.9%
COC(=O)c1ccccc1S(=O)(=O)NC(=O)c1ccccc1 | 3.1% | 20.6% | 0.4 | -4.0% | -21.9% | -22.1%
CCOc1ccc(NC(=O)c2ccccn2)cc1 | 4.47µM* | ? | -93.3* | -11.0% | 7.08µM* | ?
Cc1ccc(NC(=O)CSc2n[nH]c(-c3ccncc3)n2)c(C)c1 | -26.2% | 3.9% | -1.3 | -2.8% | 2.3% | -0.3%
Cc1nnc(NC(=O)C(C)Sc2nncn2C)s1 (stereo not drawn) | 3.9% | 7.7% | 34.2 | 1.2% | -0.4% | -10.4%
CC(C)(CNC(=O)c1ccc([N+](=O)[O-])c(Cl)c1)CNC(=O)c1ccc([N+](=O)[O-])c(Cl)c1 | 5.01µM* | ? | -12.8 | -6.4% | ? | -69.3%
COc1ccc(N2CCN(C(=S)NC(=O)c3cccs3)CC2)c([N+](=O)[O-])c1 | 1.41µM* | ? | 2.2 | -1.6% | 0.316µM* | 0.0%
O=C(/C=C/c1ccccc1)NC(NC(=S)Nc1ccc(Cl)cc1Cl)C(Cl)(Cl)Cl (stereo not drawn) | 5.01µM* | ? | 9.1 | 19.9% | ? | -72.5%
COc1ccc(COC(=O)N/N=C2/C[C@@H](O)[C@@H](O)[C@@H]3[C@@H]4C(=O)N(c5cccc(Oc6ccccc6)c5)C(=O)[C@H]4CC[C@@H]23)cc1 | 0.3%[10 µM] | / | / | / | 8.9%[10 µM] | /
CCCCCCc1cc2cc(S(=O)(=O)c3ccc(F)c(Cl)c3)c(=O)oc2cc1O | 3.98µM* | ? | -29.6 | 13.8% | ? | -88.7%
Cc1cccc(NC(=O)CN2CCN(C(=O)C3CCC3)CC2)c1C | / | 15.5% | -21.2 | -4.2% | / | -20.2%
O=C(NC(=S)NCc1cccnc1)c1ccccc1F | 4.8% | -0.6% | -3.0 | -3.0% | -27.4% | -10.0%
Cc1ccc(C)c(NC(=O)CCC(=O)N/N=C/c2cc([N+](=O)[O-])ccc2O)c1 | ? | 13µM* | -10.9 | 7.2% | 5.62µM* | -39.3%
CC1CCN(C(=O)COC(=O)c2ccc3c(c2)OCCO3)CC1 | / | ? | -0.2 | ? | / | ?
CC1=C(C(=O)OCC(C)C)C(c2cccs2)NC(=S)N1 (stereo not drawn) | 2.51µM* | -9.2% | 7.3 | -18.3% | 11.2µM* | -17.4%
O=C(N/N=C/c1ccccn1)c1[nH]c2ccc([N+](=O)[O-])cc2c1-c1ccccc1 | 1.8%[10 µM] | -9.8% | -4.3 | 7.2% | 5.01µM* | -83.0%
SMILES | Gal4-VP16 FLuc | ELG1 DNA repair | Giardia kill | p53 reactivator | RORgamma inh | BRCA1 expr up
COC(=O)c1cc(OC)c(OC)cc1NC(=O)c1ccoc1C | -5.3%[0.365 µM] | 6.0% | / | 10.5% | ? | /
Cc1nnc(SCC(=O)NC2(C#N)CCCCC2)n1N | / | / | / | / | / | -8.7%
COCCn1c(CCc2ccccc2)n[nH]c1=S | ? | 14.5% | ? | -3.4% | 11.2µM* | -8.5%
O=C(CCc1ccccc1)NCCSCc1c(F)cccc1Cl | 7.94µM* | 16.9% | -15.0 | -8.6% | ? | 11.6%
CCOC(=O)c1c(C)c(C(=O)NCCc2ccccc2)c(C)n1C | 7.7% | ? | -4.3 | 19.0% | 9.4% | 10µM*
O=S1(=O)CCC(N=Nc2c(O)n(Cc3ccccc3)c3ccccc23)C1 (stereo not drawn) | 8.7% | 0.0% | 21.6 | -4.2% | 39.0% | -39.5%
Cc1cc(OCC(=O)N(C(C)C)C(C)C)ccc1Cl | ? | 4.1% | 9.3 | 0.9% | 1.58µM* | -4.7%
Cc1c(Cl)cccc1NC(=S)N(Cc1cccs1)C1CCCC1 | ? | -10.6% | 11.2 | -0.8% | 11.2µM* | -22.3%
CC(=O)Nc1ccc(S(=O)(=O)NCCOc2ccc(Cl)cc2C)cc1 | 5.01µM* | ? | 20.9 | -0.8% | ? | -1.2%
COc1cc(OC)cc(C(=O)NC(=S)Nc2ccc(N3CCCC3)cc2)c1 | ? | -6.0% | 11.6 | -2.0% | 3.16µM* | -40.7%
CC(C)(C)c1cc(OC(=O)C2CCCC2)ccc1O | 11.2µM* | -32.9% | 25.9 | / | ? | -40.9%
Cc1ccc2c(c1)nnn2C1CCN(S(=O)(=O)c2cccc(S(=O)(=O)N(C)C)c2)CC1 | -10.9% | 20.6µM* | -3.3 | -6.5% | 26.2% | -54.9%
CN1CCS/C1=C/C=C1/SC(=S)N(Cc2ccccc2)C1=O | -14.7% | ? | -10.8 | ? | 7.7% | 12.6µM*
Clc1ccc(N2O[C@H]3C=C[C@@H]2C3)nc1 | / | / | / | / | / | 37.8%
Cc1nnsc1-c1onc(C)c1C(=O)Nc1cc(Cl)cc(Cl)c1 | -26.9% | 16.4µM* | -9.5 | 9.0% | 34.1% | -64.8%
CC(=O)Nc1ccc2nc(NC(=O)c3cccs3)sc2c1 | -26.4% | ? | -11.9 | ? | -39.6% | 10.4%
O=C(CC1C(=O)N(c2ccccc2)C(=O)N1Cc1ccco1)Nc1ccccc1 (stereo not drawn) | -11.4% | -28.3% | 1.4 | 0.4% | 35.5% | -34.0%
FC(F)(F)c1ccccc1N/N=C/c1cccnc1 | 22.7% | ? | 10.9 | 5.1% | ? | 27.8%
